# Experimental data published in publication PMC4336329 (PLoS ONE, 2015).
# Among all 310,000 compounds or so, about 14,000 (4.5%) showed an effect of 50% or more. Effects have a minus sign here. For the sample, strong results were picked, then their nearest neighbours and some compounds at random.
# Target: human ether-à-go-go-related gene (hERG) potassium channel (human, UniProt Q12809)
# Test: primary screen, population patch clamp on CHO cells stably expressing hERG; higher = less effect of the substance
# 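Further: peak tail current of the secondary pulse compared with the same well before compound.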
# Chain of human ether-à-go-go-related gene (hERG) potassium channel (Q12809 whole entry, looked up): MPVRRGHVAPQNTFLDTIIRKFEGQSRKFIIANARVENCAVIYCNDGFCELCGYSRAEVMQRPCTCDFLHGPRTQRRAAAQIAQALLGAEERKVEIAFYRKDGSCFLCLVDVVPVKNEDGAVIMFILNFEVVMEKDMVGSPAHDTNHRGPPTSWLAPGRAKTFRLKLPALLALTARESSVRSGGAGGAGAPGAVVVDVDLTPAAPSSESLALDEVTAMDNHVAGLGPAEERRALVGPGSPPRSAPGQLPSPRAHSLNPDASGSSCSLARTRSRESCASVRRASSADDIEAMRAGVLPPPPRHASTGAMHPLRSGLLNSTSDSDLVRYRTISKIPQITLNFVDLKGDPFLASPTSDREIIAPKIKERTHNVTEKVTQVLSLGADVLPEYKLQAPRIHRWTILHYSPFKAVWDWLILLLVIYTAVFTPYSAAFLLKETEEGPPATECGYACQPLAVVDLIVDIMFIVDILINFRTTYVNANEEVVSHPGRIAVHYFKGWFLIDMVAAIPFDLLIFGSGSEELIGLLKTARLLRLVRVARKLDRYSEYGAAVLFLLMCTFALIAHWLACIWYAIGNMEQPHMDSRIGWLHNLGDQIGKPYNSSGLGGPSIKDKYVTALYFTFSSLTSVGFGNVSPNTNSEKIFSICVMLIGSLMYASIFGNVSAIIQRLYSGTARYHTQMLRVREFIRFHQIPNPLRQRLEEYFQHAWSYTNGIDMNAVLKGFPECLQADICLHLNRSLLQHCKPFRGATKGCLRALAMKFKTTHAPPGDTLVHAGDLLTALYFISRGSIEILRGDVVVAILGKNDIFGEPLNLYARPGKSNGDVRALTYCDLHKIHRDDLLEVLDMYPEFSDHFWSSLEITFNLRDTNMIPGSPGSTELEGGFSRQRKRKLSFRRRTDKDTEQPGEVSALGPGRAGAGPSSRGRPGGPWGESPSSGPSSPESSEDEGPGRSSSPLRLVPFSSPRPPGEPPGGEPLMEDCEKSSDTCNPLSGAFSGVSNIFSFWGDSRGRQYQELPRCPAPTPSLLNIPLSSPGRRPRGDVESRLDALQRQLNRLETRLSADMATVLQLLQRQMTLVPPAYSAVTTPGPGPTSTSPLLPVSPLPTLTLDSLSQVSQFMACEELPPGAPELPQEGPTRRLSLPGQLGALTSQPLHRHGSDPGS
row,SMILES,"hERG current change (%, negative = inhibition) at 10uM"
1,C/C=C(/C)C(=O)O[C@@H]1c2cc3c(c(OC)c2-c2c(cc(OC)c(OC)c2OC)[C@@H](OC(C)=O)[C@@H](C)[C@H]1C)OCO3,4.78%
2,c1ccc(OCCn2cnc3ccccc32)cc1,-9.08%
3,O=C(N/N=C/C=C/c1ccccc1)c1n[nH]c2c1CCC2,9.22%
4,CC(C)O.COC(=O)Nc1ccc2c(c1)N(C(=O)CCN1CCN3CCCC3C1)c1ccccc1CC2.Cl.O (stereo not drawn),1.43%
5,CCc1ccc2c(CN3CCOCC3)cc(=O)oc2c1,-31.7%
6,O=C(Nc1cc(C(F)(F)F)ccc1N1CCOCC1)c1ccccc1F,-4.2%
7,Cc1cccc(NC(=O)c2cccc(NC(=O)Cc3cccs3)c2)c1,4.72%
8,CC(=O)NC(C)c1nc2ccccc2n1C(C)C (stereo not drawn),-10.2%
9,Cc1c(C(=O)NNC(=O)c2csc(N3CCOCC3)n2)oc2ccccc12,-38.7%
10,O=C(COc1ccc2ccccc2c1)N1CCN(c2ccccc2)CC1,11.7%
11,O=C(CSC(=S)N1CCCC1)c1ccccc1,4.99%
12,CCC(C)NC(=O)CSc1nc2c(sc(=S)n2Cc2ccco2)c(=O)n1-c1ccccc1 (stereo not drawn),-9.99%
13,Br.CCn1c(=N)n(CC(=O)C23CC4CC(CC(C4)C2)C3)c2ccccc21,-32.3%
14,Cc1ccc(NC(=O)COC(=O)COc2cccc3c2OC(C)(C)C3)c(C)c1,19.8%
15,O=C(Nc1ncc(C(F)(F)F)cc1Cl)C1COc2ccccc2O1 (stereo not drawn),-3.76%
16,COc1cc(OC)cc(C(=O)NC(C(=O)Nc2ccc3c(c2)OCCO3)C(C)C)c1 (stereo not drawn),-11%
17,O=C(Nc1ccc(F)c(Cl)c1)C1CCCC1,25.2%
18,CCOC(=O)c1c(NC(=O)c2cccs2)sc(C(=O)N2CCOCC2)c1C,-55.5%
19,CC(Nc1nc(N2CCN(CCO)CC2)nc2ccccc12)c1ccccc1 (stereo not drawn),-60.9%
20,N#C/C(=C\c1ccc(-c2cccc([N+](=O)[O-])c2)o1)C(=O)N1CCOCC1,-6.75%
21,Cc1cccc(C)c1NC(=O)C(NC=O)c1ccc(Cl)cc1 (stereo not drawn),0.758%

row,SMILES,"hERG current change (%, negative = inhibition) at 10uM"
1,CCOC(=O)N1CCN(CC(O)c2ccc3cc[nH]c3c2)CC1 (stereo not drawn),-30.4%
2,CN1CCN(Cc2cc(Cl)c3cccnc3c2OC(=O)c2cccs2)CC1,-53.3%
3,CCN1CCN(C(CNS(=O)(=O)c2ccccc2)c2cccnc2)CC1 (stereo not drawn),-39.2%
4,Cc1ccc(-c2nn(-c3cccc(F)c3)cc2CN2CCN(c3ccccn3)CC2)o1,-26.5%
5,C/C=C/c1ccc(OCCCNC2CCCC2)c(OC)c1.O=C(O)C(=O)O,-57.6%
6,COc1cc2c(c(OC)c1OC)-c1c(cc3c(c1OC)OCO3)C[C@H](C)[C@@](C)(O)C2,28.4%
7,CCOC(=O)N1CCN(Cc2nc(N)nc(Nc3ccc(OC)cc3)n2)CC1,-62.4%
8,OC(COc1ccccc1)Cn1c2ccccc2c2ccccc21 (stereo not drawn),6%
9,COc1ccc(CCNC(=O)c2cccc(S(=O)(=O)NC(C)c3ccccc3)c2)cc1 (stereo not drawn),6.04%
10,Cc1cccc(C)c1OCC(=O)Nc1ccc(N2CCOCC2)cc1,-4.13%
11,CC1(C)C(=O)Nc2ccccc2N1C(=O)COC(=O)Cc1c(F)cccc1Cl,-50.1%
12,Cc1c(Nc2nc3ccccc3nc2NS(=O)(=O)c2ccccc2)c(=O)n(-c2ccccc2)n1C,-67.1%
13,CCOC(=O)c1c(NC(=O)Cc2ccccc2)sc2c1CC(C)(C)NC2(C)C,-52%
14,CCCNC(=O)c1cn(CC)c2cc(N3CCN(C(=O)c4ccco4)CC3)c(F)cc2c1=O,-67%
15,CCCSCCCNC(=O)CN1C(=O)COc2ccc(S(=O)(=O)N3CCCC3)cc21,2.87%
16,Cc1ccc(-n2nnnc2SCC(=O)Nc2ccccc2N2CCCCC2)cc1C,14.3%
17,CC1=CC2=NC(=O)CC(C)(C(=O)N(CC(=O)NC3CCCC3)c3cc(C)cc(C)c3)N2C=C1 (stereo not drawn),17.9%
18,COc1ccc(C)cc1NC(=O)CCNS(=O)(=O)c1cccc(C(F)(F)F)c1,-27.6%
19,Cc1ccc(C(=O)Nc2cccc(O)c2)cc1S(=O)(=O)N1CCCCCC1,11.2%
20,O=C(Nc1c2c(nn1-c1cccc(Cl)c1)CS(=O)(=O)C2)C1CC1,-66.9%
21,O=C(Nc1ccc2nsnc2c1)N1CCCCC1,22.2%
